Source: PubChem BioAssay AID1728 (National Center for Advancing Translational Sciences (NCATS), 2009)
The other results are listed elsewhere or left out. Inconclusive results are not listed. Values without a mark were called inactive. Calls come from the whole dose curve; as a rule, active = well fitted curve in the direction sought with a large enough effect; inconclusive = small, poorly fitted or top-dose-only effect, or another doubt; inactive = no such curve, though single readings can be large or run the other way.

molecular target: RAF proto-oncogene serine/threonine-protein kinase (Homo sapiens) (UniProt P04049); experiment: Assay for Inhibitors of the ERK Signaling Pathway using a Homogeneous Screening Assay: c-Raf Inhibition; settings: homogeneous biochemical assay; series mostly up to 76.9 µM; activity change, negative = inhibition: at the top concentration
Source text: qHTS Assay for Inhibitors of the ERK Signaling Pathway using a Homogeneous Screening Assay
NIH Chemical Genomics Center [NCGC]
NIH Molecular Libraries Screening Centers Network [MLSCN]
Assay Submitter (PI): Dr. Wei Zheng, NCGC/NIH
The Ras/extracellular-signal-regulated kinase (ERK) mitogen activated protein (MAP) kinase signaling pathway (ERK1/2 cascade) plays is a key role in transmitting signals from the cell surface to the nucleus (Nishida and Gotoh 1993; Chang and Karin, 2001). The cascade is initiated by the small G-protein Ras, which recruits Raf […], where activation occurs. Alternatively, this pathway can be activated by elevating intracellular cAMP.
Activation of the ERK pathway is essential in increased cell division and cell survival. Sustained and constitutive activation of the ERK pathway, however, has been linked to uncontrolled cell proliferation, increased cell survival, and tumor progression. Thus, the ERK has been as an attractive target for cancer chemotherapy in the past few years (Sebolt-Leopold and Herrera, 2004). […]
The HTRF kinase assay (components supplied as kit by Cisbio) was chosen for the EGFR and EGFR mutant enzyme assays that applied the time resolved fluorescence resonance energy transfer (TR-FRET) principle. […]

Sequence of RAF proto-oncogene serine/threonine-protein kinase (Homo sapiens) (P04049 whole entry, looked up): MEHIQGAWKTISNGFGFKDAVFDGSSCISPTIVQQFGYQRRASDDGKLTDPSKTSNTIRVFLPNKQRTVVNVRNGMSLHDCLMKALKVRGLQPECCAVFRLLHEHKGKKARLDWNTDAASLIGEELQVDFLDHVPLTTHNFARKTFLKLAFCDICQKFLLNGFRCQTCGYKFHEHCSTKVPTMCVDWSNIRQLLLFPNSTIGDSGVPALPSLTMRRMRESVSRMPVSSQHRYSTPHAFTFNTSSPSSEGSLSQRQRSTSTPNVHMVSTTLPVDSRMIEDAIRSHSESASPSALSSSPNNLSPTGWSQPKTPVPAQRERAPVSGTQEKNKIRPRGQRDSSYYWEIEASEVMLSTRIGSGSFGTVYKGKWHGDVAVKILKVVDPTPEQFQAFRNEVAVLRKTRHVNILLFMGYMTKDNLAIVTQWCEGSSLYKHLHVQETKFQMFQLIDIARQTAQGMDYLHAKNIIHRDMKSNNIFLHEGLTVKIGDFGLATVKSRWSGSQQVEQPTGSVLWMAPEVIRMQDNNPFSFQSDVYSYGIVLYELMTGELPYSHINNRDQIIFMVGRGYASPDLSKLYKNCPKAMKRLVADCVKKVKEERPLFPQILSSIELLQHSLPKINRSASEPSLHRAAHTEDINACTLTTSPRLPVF

In order of rising “activity change, negative = inhibition” value:
1. O=[N+]([O-])c1ccccc1N/N=C1\CCc2ccccc21  -15.1%
2. CN(C)c1ccc(Nc2c3c4c(cccc4n(C)c2=O)C(=O)c2ccccc2-3)cc1  -9.46%
